Experiment [1] addresses Calcium and integrin-binding protein 1 (Homo sapiens) (UniProt Q99828). As to the kind of experiment: Primary qHTS for Identification of Calcium Integrin Binding Protein 1 (CIB1) Competitor (AID 1508620).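 Note: GST tagged CIB1 binding a fluorescein labelled alphaIIb integrin peptide tracer; top concentration of the series differs between compounds; % is set by controls: 0 for no effect and ±100 for the full control effect.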 The following applies: CIB1-GST / FITC-alphaIIb peptide fluorescence polarization; series mostly up to 114 µM. In short, it runs like this:
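Fluorescence polarization competition: CIB1-GST (1 uM final) preincubated with compound 15 min at room temperature, then FITC-labeled alphaIIb peptide (100 nM final) added for another 15 min. Polarization read at Ex 480/Em 540.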
(In qHTS, concentration-response curves come from the screen itself.)

The nature of experiment [2]: A High-Content qHTS Against Drug Library for the Identification of Small Molecules that Inhibit DYT1 Early Onset Primary Dystonia-Associated Cell Pathology (AID 1645839; calls by dose curve). The following applies: HEK293 Flp-In EGFP-delE TorsinA, punctate imaging, 48 h; series mostly up to 46.1 µM. The essentials: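 Readout: %pathology, the punctate EGFP-TorsinA distribution from imaging, as the primary channel and cell count as the toxicity counterscreen. HEK293 Flp-In cells expressing delE TorsinA were induced with tetracycline and treated with compound for 48 h.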

The target in experiment [3] is Cytochrome P450 2D6 (Homo sapiens) (UniProt P10635). As to the kind of experiment: Cytochrome P450 family 2 subfamily D member 6 (CYP2D6) small molecule antagonists: luciferase biochemical (cell-free) qHTS assay (AID 1645840; active = well fitted curve in the direction sought with a large enough effect in the repeat runs; an effect the other way counts as inactive or inconclusive; note: nearly all actives have a fitted effect of over 55% in size; note: potency is the fitted concentration of half-maximal effect; for activity change, negative = inhibition: % is set by controls: 0 for no effect and ±100 for the full control effect). The conditions noted are these: P450-Glo CYP2D6 enzyme, luciferin luminescence, 1 h; series mostly up to 57.4 µM. The essentials: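 P450-Glo luminescent screen: recombinant CYP2D6 enzyme–proluciferin substrate mix preincubated with compound 10 min at room temperature, then NADPH regeneration added for 1 h at room temperature. Detection reagent added for 20 min; luciferin light read as relative luminescence units.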
Cytochrome P450 2D6 (Homo sapiens), sequence (P10635 whole entry, looked up): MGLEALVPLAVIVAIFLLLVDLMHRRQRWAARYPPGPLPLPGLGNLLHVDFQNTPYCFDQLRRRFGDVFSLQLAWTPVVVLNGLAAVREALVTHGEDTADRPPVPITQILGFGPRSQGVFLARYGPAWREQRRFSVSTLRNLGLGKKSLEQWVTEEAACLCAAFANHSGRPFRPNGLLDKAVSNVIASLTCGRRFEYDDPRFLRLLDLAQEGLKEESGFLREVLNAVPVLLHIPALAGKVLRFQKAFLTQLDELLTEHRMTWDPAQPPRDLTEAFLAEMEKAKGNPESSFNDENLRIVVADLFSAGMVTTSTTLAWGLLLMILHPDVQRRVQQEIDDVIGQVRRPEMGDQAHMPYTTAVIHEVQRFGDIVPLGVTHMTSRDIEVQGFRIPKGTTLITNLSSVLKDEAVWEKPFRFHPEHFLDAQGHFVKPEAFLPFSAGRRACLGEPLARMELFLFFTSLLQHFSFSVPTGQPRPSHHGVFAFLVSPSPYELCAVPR

In experiment [4] the target is Cytochrome P450 2C9 (Homo sapiens) (UniProt P11712). As to the kind of experiment: Cytochrome P450 family 2 subfamily C member 9 (CYP2C9) small molecule antagonists: luciferase biochemical (cell-free) qHTS assay (AID 1645842; active = well fitted curve in the direction sought with a large enough effect in the repeat runs; an effect the other way counts as inactive or inconclusive; note: nearly all actives have a fitted effect of over 55% in size; note: potency is the fitted concentration of half-maximal effect; for activity change, negative = inhibition: % is set by controls: 0 for no effect and ±100 for the full control effect). The conditions noted are these: P450-Glo CYP2C9 enzyme assay, luciferin luminescence; series mostly up to 57.4 µM. The essentials:
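Luminescence, after 20 min with luciferin detection reagent, reflected CYP2C9 turnover during a 1 h NADPH-driven reaction at 37C. Enzyme-substrate mix contained 0.4% bovine serum albumin and was preincubated with compound 10 min at room temperature.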

Experiment [5] is described as follows: Primary qHTS for inhibitors of nuclear receptor binding SET domain protein 2 (NSD2) in an isogenic RCH-ACV NSD2 p.E1099K mutant (9B) (AID 1645876). Note: nearly all actives have a fitted effect of over 70% in size. Note: potency is the fitted concentration of half-maximal effect. The following applies: RCH-ACV NSD2 E1099K (9B) viability, CellTiter-Glo, 72 h; series mostly up to 44.9 µM.
Experiment [6] in a line: Primary qHTS for inhibitors of nuclear receptor binding SET domain protein 2 (NSD2) in an RCH-ACV wild type WT cells (2C) (AID 1645877). Note: nearly all actives have a fitted effect of over 70% in size. Note: potency is the fitted concentration of half-maximal effect. The following applies: RCH-ACV (leukaemia line) NSD2 WT (2C) viability, CellTiter-Glo, 72 h; series mostly up to 44.9 µM.
Experiment [7] can be described thus: Primary qHTS to identify inhibitors of SARS-CoV-2 cell entry (AID 1645846; calls by dose curve; note: nearly all actives have a fitted effect of over 45% in size). The conditions noted are these: SARS-CoV-2 pseudovirus cell entry assay, luminescence; activity change, negative = inhibition: at 57.1 µM (top of the series) unless noted; series mostly up to 57.1 µM. In short, it runs like this: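 Entry measured by luciferase signal 48 h after adding SARS-CoV-2-S pseudotyped MLV particles to HEK293-ACE2 cells preincubated 1 h with compounds. Normalisation: bald particles and spike particles.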

The nature of experiment [8]: Cytotoxicity counterscreen for inhibitors of SARS-CoV-2 cell entry (AID 1645845; calls by dose curve; note: nearly all actives have a fitted effect of over 50% in size). The conditions noted are these: cell viability (SARS-CoV-2 entry assay cells); series mostly up to 57.1 µM. In short, it runs like this:
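Expi293F/hACE2 cells seeded overnight; cpd pin-transferred in DMSO, 1 h preincubation, + media, 48 h 37 C 5% CO2; ATPLite 1step luminescence; normalized to cells and no cells.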
(In general: The purpose of a counterscreen is to sort out artefacts and off-target activity.)

Experiment [9] is described as follows: Primary qHTS for small molecule stabilizers of the endoplasmic reticulum resident proteome: Secreted ER Calcium Modulated Protein (SERCaMP) assay (AID 1508630). Note: % is set by controls: 0 for no effect and ±100 for the full control effect. The conditions noted are these: SH-SY5Y GLuc-SERCaMP (Gaussia luciferase released on ER calcium loss) secretion, thapsigargin, luminescence; series mostly up to 38.4 µM. In short, it runs like this:
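GLuc-SERCaMP-expressing SH-SY5Y cells, pretreated 16 h with compound, are challenged with thapsigargin to empty ER calcium stores; after 4 h, coelenterazine is added directly to the medium and luminescence is imaged.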

The nature of experiment [10]: Confirmatory qHTS to identify inhibitors of SARS-CoV-2 cell entry (AID 1645844; calls by dose curve; note: potency is the fitted concentration of half-maximal effect; nearly all actives have a fitted effect of over 45% in size). The following applies: SARS-CoV-2 pseudotyped particle cell entry, luciferase; series mostly up to 57.2 µM. The essentials: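 HEK293-ACE2 cells (Expi293F stably expressing human ACE2) were pretreated with compounds for 1 hr at 37C, then infected with MLV-based particles carrying Wuhan-Hu-1 spike (C-terminal 19-aa truncation). Luciferase luminescence read after 48 hr; normalized to spike PP (100%) and bald PP (0%).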

The nature of experiment [11]: VSVG counterscreen qHTS to identify inhibitors of SARS-CoV-2 cell entry (AID 1645847; calls by dose curve; note: potency is the fitted concentration of half-maximal effect; nearly all actives have a fitted effect of over 65% in size). The conditions noted are these: VSV-G pseudotyped particle entry, luciferase; series mostly up to 57.2 µM. The essentials:
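Luminescence read after 48 h infection at 37 C with VSV-G-pseudotyped MLV particles, following 1 h compound exposure of Expi293F cells stably expressing human ACE2; scaled between bald particle and VSV-G particle wells.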

Experiment [12] deals with Cytochrome P450 3A4 (Homo sapiens) (UniProt P08684). Kind of experiment: Cytochrome P450 family 3 subfamily A member 4 (CYP3A4) small molecule antagonists: luciferase qHTS assay (AID 1645841; active = well fitted curve in the direction sought with a large enough effect in the repeat runs; an effect the other way counts as inactive or inconclusive; note: nearly all actives have a fitted effect of over 45% in size). The conditions noted are these: P450-Glo CYP3A4 enzyme assay, luciferin luminescence; series mostly up to 57.4 µM. The essentials:
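P450-Glo CYP3A4 enzyme with proluciferin substrate was preincubated with DMSO-dissolved compounds for 10 min at room temperature. NADPH regeneration solution started a 1 h reaction. Detection reagent stopped it, and luminescence was read after 20 min.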

Experimental findings from PubChem BioAssay (NCATS) are described below.

Records with an inconclusive call do not appear. Active and inactive are the calls of the source. Unless noted, calls come from the whole dose curve; as a rule, active = well fitted curve in the direction sought with a large enough effect; inconclusive = small, poorly fitted or top-dose-only effect, or another doubt; inactive = no such curve, though single readings can be large; an effect the other way counts as inactive or inconclusive.

Calcium and integrin-binding protein 1 (Homo sapiens), sequence (Q99828 whole entry, looked up): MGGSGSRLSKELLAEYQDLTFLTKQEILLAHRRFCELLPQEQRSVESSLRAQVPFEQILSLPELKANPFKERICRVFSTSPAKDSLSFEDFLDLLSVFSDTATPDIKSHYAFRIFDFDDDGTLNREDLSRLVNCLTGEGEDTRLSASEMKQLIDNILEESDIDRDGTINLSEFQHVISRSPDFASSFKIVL
Cytochrome P450 2C9 (Homo sapiens), sequence (P11712 whole entry, looked up): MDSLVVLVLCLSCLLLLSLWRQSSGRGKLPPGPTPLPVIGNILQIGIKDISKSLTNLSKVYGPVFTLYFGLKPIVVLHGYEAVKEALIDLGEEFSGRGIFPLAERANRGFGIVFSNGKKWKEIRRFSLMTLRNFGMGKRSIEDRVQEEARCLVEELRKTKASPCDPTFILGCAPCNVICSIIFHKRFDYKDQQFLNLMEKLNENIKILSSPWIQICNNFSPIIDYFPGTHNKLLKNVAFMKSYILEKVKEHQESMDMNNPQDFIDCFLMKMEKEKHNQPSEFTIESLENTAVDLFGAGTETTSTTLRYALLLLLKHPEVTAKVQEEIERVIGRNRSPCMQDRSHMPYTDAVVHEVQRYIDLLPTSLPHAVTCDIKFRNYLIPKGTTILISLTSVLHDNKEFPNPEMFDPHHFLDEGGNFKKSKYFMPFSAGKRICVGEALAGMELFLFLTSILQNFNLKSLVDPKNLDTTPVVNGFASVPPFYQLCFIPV
Cytochrome P450 3A4 (Homo sapiens), sequence (P08684 whole entry, looked up): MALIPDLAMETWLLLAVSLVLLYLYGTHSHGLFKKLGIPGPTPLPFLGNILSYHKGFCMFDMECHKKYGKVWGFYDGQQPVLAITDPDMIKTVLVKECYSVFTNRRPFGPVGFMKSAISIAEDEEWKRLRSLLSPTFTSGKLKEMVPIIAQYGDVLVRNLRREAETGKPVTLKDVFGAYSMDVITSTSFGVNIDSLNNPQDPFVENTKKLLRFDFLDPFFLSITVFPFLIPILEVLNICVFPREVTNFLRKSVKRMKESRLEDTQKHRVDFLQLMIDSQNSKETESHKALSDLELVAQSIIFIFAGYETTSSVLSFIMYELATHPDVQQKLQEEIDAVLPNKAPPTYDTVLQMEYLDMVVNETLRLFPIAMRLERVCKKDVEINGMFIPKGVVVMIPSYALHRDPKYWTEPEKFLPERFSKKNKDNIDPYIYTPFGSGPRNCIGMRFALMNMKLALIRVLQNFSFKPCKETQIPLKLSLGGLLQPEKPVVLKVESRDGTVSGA

Regarding `O=C(O)c1ccc(=O)[nH]c1`, the Potency entry in experiment [1], in [3], in experiment [4], in experiment [5] and in [6] was “inactive” throughout. Moreover, the compound was classed as inactive in [2].
Take `C[C@]12CC[C@@H]3c4ccc(OC(=O)N(CCCl)CCCl)cc4CC[C@H]3[C@@H]1CC[C@@H]2OP(=O)(O)O`: the Potency result in [1], in [7], in [5] and in [6] was “inactive” throughout.
As for `C[C@]12CC[C@H]3[C@@H](CC[C@@]45O[C@H]4C(O)=C(C#N)C[C@]35C)[C@H]1CC[C@H]2O`, the Potency entry in experiment [1], in [3], in experiment [4] and in experiment [8] was “inactive” throughout. Besides, in experiment [2], the call was inactive. Besides, in experiment [7], the activity change, negative = inhibition was -26.2%. The Potency in experiment [5] was 15 µM (active); in [6], 10.6 µM (active).
Take `CC(C)C[C@H](CN)CC(=O)O`: the Potency result in experiment [1], in [7], in [5] and in experiment [6] was “inactive” throughout.
Consider `CCCN(CCC)C(=O)Cc1c(-c2ccc(Cl)cc2)nc2ccc(Cl)cn12`, for which the Potency result in experiment [1], in experiment [5] and in experiment [6] was “inactive” each time. Besides, in experiment [4], the Potency was 12.3 µM (active).
`COc1cccc2c1C(=O)c1c(O)c3c(c(O)c1C2=O)C[C@@](O)(C(=O)CO)CC3OC1CC(N2CCOC(OC)C2)C(O)C(C)O1` (some centres not stated): the Potency result in [9] and in [3] was “inactive” throughout. Further, in [2], the call was inactive. Further, the Potency in experiment [4] is 3.47 µM (active); in experiment [10], 0.0482 µM (active); in experiment [11] it was 0.0482 µM (active); in [5], 0.0047 µM (active); in [6], 0.0033 µM (active).
Turning to `CCC1(CC)C(=O)C=CNC1=O`, the Potency entry in experiment [1], in experiment [3], in experiment [5] and in [6] was “inactive” each time. Besides, the outcome in experiment [2] was inactive.
Take `CC(C)(C)c1ccc(O)cc1`: in [2], the result was inactive.
For `NC(=O)CS(=O)C(c1ccccc1)c1ccccc1` (configuration not stated), the Potency result in [1], in experiment [4], in [5] and in experiment [6] was “inactive” in each case. Besides, in experiment [2], the call was inactive.
On to `Nc1ccc([As](=O)(O)O)cc1`, for which the Potency entry in experiment [1], in experiment [3], in [12], in experiment [4], in [8] and in experiment [5] was “inactive” in each case. For the same compound, the Potency entry in experiment [6] is “inactive”. For the same compound, the compound was called inactive in experiment [2]. For the same compound, in [7], the activity change, negative = inhibition is -1.46%.
Turning to `CC1(C)C(C=C(Cl)Cl)C1C(=O)OC(C#N)c1cccc(Oc2ccccc2)c1` (configuration not stated), the Potency entry in experiment [9], in experiment [3], in experiment [5] and in experiment [6] was “inactive” each time. Moreover, the call in experiment [2] was inactive.
On to `C=CCC1(C(C)CC)C(=O)NC(=O)NC1=O` (configuration not stated), for which the Potency result in experiment [1], in experiment [4], in [8], in [5] and in experiment [6] was “inactive” throughout. The compound was called inactive in [2]. The activity change, negative = inhibition in [7] is -17.9%.
Take `COc1ccc2c3c1O[C@H]1[C@H](O)CC[C@H]4[C@@H](C2)N(C)CC[C@@]341`: the Potency entry in experiment [1], in experiment [3], in experiment [4], in experiment [5] and in experiment [6] was “inactive” each time. In addition, the outcome in experiment [2] was inactive.
For `O=C1OC(c2ccc(O)c(S(=O)(=O)O)c2)(c2ccc(O)c(S(=O)(=O)O)c2)c2c(Br)c(Br)c(Br)c(Br)c21`, the Potency result in experiment [9], in experiment [4], in experiment [8], in experiment [7], in experiment [5] and in [6] was “inactive” in each case. Moreover, the call in experiment [2] was inactive.
As for `Clc1ccc(C(c2ccc(Cl)cc2)C(Cl)(Cl)Cl)cc1`, the Potency result in experiment [1], in [3], in experiment [8], in experiment [5] and in experiment [6] was “inactive” throughout. Moreover, the Potency in experiment [4] was 2.19 µM (active). The activity change, negative = inhibition in experiment [7] stood at 2.18%.
In the case of `CC(C)(N)Cc1ccccc1Cl`, the Potency result in [1], in [4], in experiment [5] and in [6] was “inactive” each time. Also, the compound was called inactive in experiment [2]. Also, the Potency in [3] was 13.8 µM (active).
